Rows were chosen to be rich in hits. Some 4.2% of all compounds tested hit in one or more screens of this group.
D1 PAM: potentiators of human D1 dopamine receptor. P21728. potentiation, % at 10 µM. actives 0.036% (n = 360,000). HEK293 TREx D1 cells, calcium flux, dopamine EC20 potentiation; in the data active means potentiation above about 30%; further: 0% is about no effect
TRPV1 PAM: potentiators of human vanilloid receptor 1 (TRPV1) | Q8NER1 | TRPV1-expressing cells, Fluo-8 calcium influx, capsaicin EC20 potentiation | potentiation, % at 8.33 µM | actives 0.02% (n = 320,000); in the data active means potentiation above about 80%; inconclusive means between about 30% and that limit; further: 0% is about no effect
Target sequence (Q8NER1 whole entry, looked up): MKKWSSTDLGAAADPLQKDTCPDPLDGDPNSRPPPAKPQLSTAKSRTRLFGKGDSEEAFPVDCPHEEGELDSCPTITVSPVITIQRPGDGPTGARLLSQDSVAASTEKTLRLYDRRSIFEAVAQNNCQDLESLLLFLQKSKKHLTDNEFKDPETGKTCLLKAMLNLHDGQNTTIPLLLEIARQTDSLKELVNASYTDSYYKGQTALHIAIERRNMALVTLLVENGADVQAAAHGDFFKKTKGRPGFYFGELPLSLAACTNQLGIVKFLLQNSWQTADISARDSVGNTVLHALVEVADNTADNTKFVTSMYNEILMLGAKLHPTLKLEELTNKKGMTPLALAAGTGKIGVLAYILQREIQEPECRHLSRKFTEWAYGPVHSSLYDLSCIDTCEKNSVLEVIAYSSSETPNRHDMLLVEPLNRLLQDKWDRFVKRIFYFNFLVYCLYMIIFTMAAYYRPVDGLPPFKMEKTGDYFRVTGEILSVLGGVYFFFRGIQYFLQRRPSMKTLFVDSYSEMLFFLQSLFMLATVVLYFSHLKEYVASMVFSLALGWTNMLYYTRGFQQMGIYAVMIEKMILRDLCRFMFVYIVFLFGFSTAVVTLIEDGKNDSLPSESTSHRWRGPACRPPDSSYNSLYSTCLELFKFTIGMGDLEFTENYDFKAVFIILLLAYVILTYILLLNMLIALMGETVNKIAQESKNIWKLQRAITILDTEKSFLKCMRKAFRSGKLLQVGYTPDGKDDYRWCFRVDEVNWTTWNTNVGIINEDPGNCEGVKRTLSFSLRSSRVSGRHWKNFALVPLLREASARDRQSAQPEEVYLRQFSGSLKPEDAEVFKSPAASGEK
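Cells expressing TRPV1 were dye-loaded with Fluo-8 and read kinetically: 10 s baseline, 3 min after compound (agonist portion), then 2 min after EC20 capsaicin (allosteric enhancer portion). Calcium-bound dye fluorescence at 480/520 nm.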
TRPV1 ag: activates the human vanilloid receptor TRPV1; Q8NER1; AID 540275; TRPV1-expressing cells, Fluo-8 calcium influx, agonist mode; actives 0.19% (n = 320,000); activation, % at 8.33 µM; in the data active means activation above about 80%; inconclusive means between about 30% and that limit; further: 0% is about no effect
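TRPV1-expressing cells were cultured overnight at 35.5C and loaded with Fluo-8 calcium dye for 40 to 90 min at room temperature. After a 10 s baseline, compound was added and calcium influx was read kinetically for 3 min (ex 480/em 520 nm).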
D1 antagonist: blocks dopamine activation of the human D1 receptor; activity change, negative = inhibition, % at 10 µM; actives 3.2% (n = 360,000); HEK293 TREx D1 cells, calcium flux, dopamine EC80; stronger effect = lower value; in the data active means activity change below about -30%; further: on the % scale 0 is the no-effect control and ±100 the full control effect
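Tetracycline-induced HEK293 T-REx cells with force-coupled D1 receptor were loaded with a no-wash calcium dye. Compound was added after a 10 s baseline and read kinetically for 180 s; EC80 dopamine was then added and calcium flux followed another 180 s.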
D1 ag: activates the human D1 dopamine receptor. P21728. HEK293 T-REx D1 cells, calcium flux, agonist mode. activation, % at 2 µM. actives 1% (n = 360,000). AID 504660; in the data active means activation above about 30%; further: 0% is about no effect
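Tetracycline-induced HEK293 TREx D1 cells, force-coupled to calcium signalling, were dye-loaded with a no-wash calcium kit. Compound was pin-added after a 10 s baseline. Fluorescence was read kinetically at 1 cycle/s for 180 s, with calcium rises flagged as agonism.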
* marks the source's active call; other numbers are inactive results; i = inactive; ? = inconclusive; . = no result shown; ! = not confirmed by another sample.

SMILES | D1 PAM | TRPV1 PAM | TRPV1 ag | D1 antagonist | D1 ag
CCCC(=O)NC(C)c1nc2ccccc2n1Cc1ccccc1 (stereo not given) | -2 | . | . | 5 | -2
Cc1nc(N2CCOCC2)c2c(C(=O)N3CCN(c4cccc(C)c4C)CC3)c(C)oc2n1 | -4 | . | . | -5 | 1
Cn1c(CCN2CCCCC2)nc2cc(NS(=O)(=O)c3ccc(Cl)cc3)ccc21 | -8 | -5 | 0 | 7 | 0
CC(=O)N(C(C)=O)N1C(=O)c2cccc3c(N4CCOCC4)ccc(c23)C1=O | -3 | -3 | 7 | -2 | 31*
COc1cc(/C=N/NC(=O)c2ccc(N)cc2)ccc1OC(=O)c1cccc(C)c1 | 2 | 1 | 2 | -41* | 4
CCCN(CCC)C(=O)Cn1c(=O)n(-c2ccc(C)c(C)c2)c(=O)c2c3c(sc21)CCCCC3 | 3 | . | . | -4 | 2
COc1ccccc1Oc1cn[nH]c1-c1ccc(O)cc1O | -6 | 1 | -2 | -32* | 2
Cc1c(OC(C)C(=O)NCc2ccccn2)ccc2c3c(c(=O)oc12)CCCC3 (stereo not given) | -7 | 12 | 6 | -37* | 7
COc1ccc(CCNc2oc(/C=C/c3cc(OC)c(OC)c(OC)c3)nc2C#N)cc1OC | 0 | . | . | -17 | 0
NC(=O)C1CCN(C(=O)C2CC(=O)N(c3ccc4c(c3)OCCO4)C2)CC1 (stereo not given) | -13 | -9 | 3 | -34* | 0
Cc1c(C(=O)NCCSCc2ccccc2Cl)cccc1[N+](=O)[O-] | -3 | -18 | 24 | -14 | 5
CCOC(=O)C1CCN(C(=O)c2ccc(-n3ccc4ccccc43)s2)CC1 | -5 | . | . | -15 | 3
O=C(NCc1cccs1)C1CCC(CNS(=O)(=O)c2ccccc2)CC1 (stereo not given) | -8 | 2 | 3 | -33* | 2
CC(C)Nc1nc2c(S(=O)(=O)c3cccc(Cl)c3)nnn2c2ccsc12 | -8 | . | . | -57* | 2
COC(=O)c1nnn(CC(=O)NC(=O)Nc2cccc(C)c2C)c1C(=O)OC | 2 | 0 | 3 | -5 | 50*!
Cc1cc(C2=NNC(=Nc3ccccc3)SC2)c(C)n1C | -4 | 4 | 1 | -32* | 1
CSc1ccc(CCNC(=O)CCCn2nc(C)c3sc4ccccc4c3c2=O)cc1 | -1 | . | . | -69* | 8
COc1ccc(CCNC(=O)CCc2c(C)nc3c4cccnc4nn3c2C)cc1OC | -1 | . | . | -3 | -1
CCC1CCCCN1CCCNC(=O)CN1C(=O)COc2ccc(S(=O)(=O)N3CCOCC3)cc21 (stereo not given) | 1 | 9 | 2 | -38* | 0
O=C(Nc1ccccc1)Nc1cccc(C(F)(F)F)c1 | -2 | -9 | ? | -37* | 22
Cc1cccc(OCC(=O)Nc2cccc(C(=O)OCc3cc(=O)n4nc(C(C)C)sc4n3)c2)c1 | -1 | . | . | -1 | 5
COc1ccc(OC)c(/C=C/C(=O)N2CCCc3ccccc32)c1 | 1 | -13 | ? | 11 | 1
COc1cc2nc(NCc3ccccc3)n3nc(-c4ccccc4)nc3c2cc1OC | -4 | . | . | -4 | 1
NC(=O)C1CCN(c2nc(-c3ccc(Br)cc3)cs2)CC1 | -2 | -17 | 14 | -46*! | 1
COc1cccc(/C=C2\SC(=S)N(CCC(=O)N3CCCCC3CCO)C2=O)c1 (stereo not given) | -1 | 5 | 1 | -31* | 5
SMILES | D1 PAM | TRPV1 PAM | TRPV1 ag | D1 antagonist | D1 ag
CCOC(=O)c1ccc(NC(=O)CSc2nnnn2C2CCCCC2)cc1 | -17 | -2 | 2 | 4 | 0
Cc1cc2c(s1)c1cnn(Cc3ccc(Br)cc3)c(=O)c1n2C | 3 | . | . | 5 | 1
CCC(O)c1nc2ccccc2n1CCOc1cc(C)cc(C)c1 (stereo not given) | -2 | . | . | 7 | 1
O=S(=O)(c1ccc2c(c1)OCCO2)N1CCN(c2ncnc3sccc23)CC1 | -4 | -5 | 7 | -32* | 13
CSc1ccc(CCNC(=O)CCn2c(=O)c3cccn3c3cccnc32)cc1 | 1 | . | . | 0 | 0
CCOC(=O)c1nn2c(C(F)(F)F)cc(-c3ccc(C)cc3)nc2c1Cl | 1 | . | . | -5 | -1
O=C(COc1ccccc1[N+](=O)[O-])OC1CCS(=O)(=O)C1 (stereo not given) | -7 | 30 | -1 | -79* | 0
CCOC(=O)c1ccc(NC(=O)Nc2ccc(Cl)cn2)cc1 | 2 | -9 | -15 | -33* | 0
N=C1c2ccccc2CN1c1ccc(N2CCOCC2)c(S(=O)(=O)Nc2ccc(Cl)cc2)c1 | -3 | 13 | -2 | -7 | 83*
CC(C)(C)c1ccc(-c2nc(N)nc(N)n2)cc1 | 4 | -3 | 9 | 0 | 2
CCOCCCNC(=O)Cn1cc2c(n1)-c1c(oc(C(=O)N3CCCC3)c1C)CC2 | -4 | . | . | -32* | 4
COc1ccc(Cl)cc1NC(=O)c1cc(C)nn1-c1ccccc1 | 0 | . | . | -9 | 3
COc1ccc(C2=CC(c3cccc(C)c3)n3nnnc3N2)cc1 (stereo not given) | -2 | -7 | -1 | 9 | 2
CCc1ccc(S(=O)(=O)c2nnn3c2nc(NC2CCCC2)c2sccc23)cc1 | -6 | . | . | -32* | 4
Cc1ccc(-c2nc(N)s[n+]2-c2ccccc2)cc1 | 3 | 6 | -2 | -37* | 1
COc1ccc(NC(=O)C2=C(C)Nc3ncnn3C2c2ccc(C)o2)cc1 (stereo not given) | 5 | . | . | 2 | 1
CC(=O)Nc1ccc(NC(=O)COc2ccc3c(c2)CCC3)cc1 | 5 | -15 | 26 | -35* | 2
O=C1C2=C(C(=O)c3ccccc31)C1O[C@](CCCCN3C(=O)c4ccccc4C3=O)(Cc3ccccc31)O2 | -3 | i | i | -15 | 1
CCOC(=O)C1CCCN(CCC(=O)Nc2cc(C)cc(C)c2)C1 (stereo not given) | -2 | -10 | 0 | -3 | 1
COc1ccccc1-c1noc(-c2ccc(N3CCC(C)CC3)c([N+](=O)[O-])c2)n1 | -3 | . | . | 12 | 9
CSc1ccc(CN(C)C(=O)c2cccc(S(=O)(=O)NCc3ccccc3)c2)cc1 | -11 | 6 | 0 | -33* | 16
Cc1nn(C2CCS(=O)(=O)C2)c2nc(C3CC3)cc(C(=O)Nc3cccc(C#N)c3)c12 (stereo not given) | -6 | 28 | 1 | -36* | 6
CN1CCN(c2ccc(NC(=O)c3ccc(Br)o3)cc2)CC1 | -10 | -10 | 3 | -41* | 4
CCOC(=O)c1cc2c(=O)n3ccccc3nc2n(CC(C)C)c1=NC(=O)C(C)Oc1ccccc1 (stereo not given) | 0 | . | . | 21 | 1
COc1ccc(C(=O)NC2CC2)cc1OC1CCN(Cc2ccc(F)cc2)CC1 | -20 | -4 | 1 | -40* | 1
CCCN(CCC)CCCNC(=O)c1cc2c(=O)oc3ccc(C)cc3c2s1 | -3 | . | . | -2 | -1
